Assay [1] in a line: resazurin metabolic signal in HepG2 cells – cell-based, resazurin fluorescence, 24 h, PK04 Diversity Set, profiling panel (AID 1172). Note: test concentration not given here. The following applies: HepG2 viability, higher = more signal.
The nature of assay [2]: budding yeast growth changes without added modifier – OD600, strain BY4716, 24 h, basal condition, primary screen (AID 1173). The following applies: S. cerevisiae BY4716 growth, OD600, 24 h; higher = more signal, called active from +8 up or from −8 down.
Assay [3] is described as follows: viability profiling in MM1S myeloma cells – cell-based, resazurin fluorescence, basal, 24 h, PK04 Diversity Set, profiling panel (AID 1174).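 Note: MM1S multiple myeloma cell line; test concentration not given here.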 The settings on record: higher = more signal, called active from +8 up or from −8 down.
For assay [4], the target named is Dihydroorotate dehydrogenase (quinone), mitochondrial (Plasmodium falciparum (isolate 3D7)) (UniProt Q08210). The assay can be described thus: inhibition of P. falciparum DHODH – biochemical, C-terminal His tag, absorbance 600 nm, primary screen (AID 1175).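 Note: recombinant parasite enzyme with a five histidine tag at its C terminus; test concentration not given here.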 The settings on record: PfDHODH enzyme, DCIP absorbance 600 nm; higher = more signal, called active from +8 up or from −8 down.
Dihydroorotate dehydrogenase (quinone), mitochondrial (Plasmodium falciparum (isolate 3D7)), sequence (Q08210 whole entry, looked up): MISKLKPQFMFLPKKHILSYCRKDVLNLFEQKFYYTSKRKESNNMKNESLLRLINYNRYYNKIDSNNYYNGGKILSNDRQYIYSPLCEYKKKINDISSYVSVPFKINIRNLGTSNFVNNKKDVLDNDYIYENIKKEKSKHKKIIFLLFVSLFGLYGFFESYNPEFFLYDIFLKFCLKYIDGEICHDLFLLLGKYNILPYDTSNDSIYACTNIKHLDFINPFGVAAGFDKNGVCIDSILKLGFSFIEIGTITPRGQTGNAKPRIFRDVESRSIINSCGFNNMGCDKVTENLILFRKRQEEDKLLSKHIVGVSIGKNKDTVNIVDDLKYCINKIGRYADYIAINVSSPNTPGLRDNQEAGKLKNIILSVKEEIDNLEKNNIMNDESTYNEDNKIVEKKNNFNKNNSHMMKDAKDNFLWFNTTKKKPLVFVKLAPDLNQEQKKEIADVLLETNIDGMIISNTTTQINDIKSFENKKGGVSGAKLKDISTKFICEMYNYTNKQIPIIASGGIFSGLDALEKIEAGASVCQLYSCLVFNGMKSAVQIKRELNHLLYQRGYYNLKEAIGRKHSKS

The nature of assay [5]: inhibition of PAO1 biofilm formation – strain PAO1, LB-PBS medium, absorbance 600 nm, primary screen (AID 1176). Note: test concentration not given here. The settings on record: P. aeruginosa PAO1 growth/biofilm, A600, 12 h; higher = more signal.
Assay [6] in a line: growth modulation of vineyard yeast isolate – strain RM11-1a, OD600, basal, 24 h, primary screen (AID 1177).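 Note: cultures grown under basal conditions with no added stressor; test concentration not given here.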 The following applies: S. cerevisiae RM11-1a growth, OD600, 24 h; higher = more signal, called active from +8 up or from −8 down.
The nature of assay [7]: growth of efflux-deficient E. coli DRC39 – strain DRC39, OD650, 24 h, E. coli filamentation inducers, primary screen (AID 1178).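 Note: growth measured as culture turbidity by optical density at 650 nm; test concentration not given here.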 The following applies: E. coli DRC39 acrAB, higher = more signal, called active from +8 up or from −8 down.
The nature of assay [8]: growth of efflux-deficient E. coli DRC39 – strain DRC39, OD650, 48 h, E. coli filamentation inducers, primary screen (AID 1179).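 Note: screen aims at cell division blockers that make cells filament.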 The settings on record: E. coli DRC39 delta-acrAB growth, higher = more signal, called active from +8 up or from −8 down.
Assay [9] in a line: viability profiling in RPMI8226 myeloma cells – cell-based, resazurin fluorescence, basal, 24 h, PK04 Diversity Set, profiling panel (AID 1180).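 Note: RPMI8826 multiple myeloma cell line at 5000 cells per well; test concentration not given here.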 The following applies: higher = more signal. In general terms: The colour change of resazurin is a common sign of viable cells or microbes.
Assay [10] has as its target E3 ubiquitin-protein ligase XIAP (Homo sapiens) (UniProt P98170). The assay can be described thus: small molecules binding XIAP protein – biophysical, small-molecule microarray, fluorescence 635 nm, primary screen (AID 1181).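 Note: score merges 667 nm emission and signal to noise over triplicate slides.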 The following applies: higher = more signal.

Calls of active or inactive are those of the source. Unless noted, the rule behind the calls is not given here.

E3 ubiquitin-protein ligase XIAP (Homo sapiens), sequence (P98170 whole entry, looked up): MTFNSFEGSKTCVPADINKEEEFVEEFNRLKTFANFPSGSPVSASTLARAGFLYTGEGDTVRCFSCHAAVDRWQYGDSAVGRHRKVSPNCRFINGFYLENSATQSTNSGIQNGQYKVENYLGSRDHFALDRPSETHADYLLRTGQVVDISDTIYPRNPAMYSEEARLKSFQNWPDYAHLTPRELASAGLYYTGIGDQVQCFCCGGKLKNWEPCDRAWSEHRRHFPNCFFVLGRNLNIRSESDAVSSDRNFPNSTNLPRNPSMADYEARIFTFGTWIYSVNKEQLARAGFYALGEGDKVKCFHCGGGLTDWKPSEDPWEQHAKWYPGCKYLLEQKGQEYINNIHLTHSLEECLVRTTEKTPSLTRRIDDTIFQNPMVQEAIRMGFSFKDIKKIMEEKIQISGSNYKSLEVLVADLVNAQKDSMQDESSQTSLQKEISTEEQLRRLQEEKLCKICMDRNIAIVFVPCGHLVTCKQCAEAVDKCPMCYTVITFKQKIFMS

Consider `O=C1C2C=CC(C(O)Cc3ccccc3)N(Nc3ccc([N+](=O)[O-])cc3)C2C(=O)N1c1ccccc1` (stereo not given), for which the z-score in assay [1] is -0.346; in assay [2], -0.168 (inactive); in assay [3] it was -0.824 (inactive); in [5], 0.946 (inactive); in assay [6] it was -0.518 (inactive); in assay [7] it was -1.22 (inactive). Also, the z-score in assay [8] was 0.0196 (inactive); in assay [9], -0.358. Besides, the composite z-score in [4] is -0.75 (inactive); in assay [10] it was 0.202.
Take `C=C[C@H](OC)[C@@H](OC(=O)Nc1ccc(SC)cc1)c1ccc(O)c(F)c1`: the z-score in assay [1] is -0.0359; in assay [2], -2.99 (inactive); in assay [3], 0.0545 (inactive); in [5], 1.88 (inactive); in assay [6] it was -0.703 (inactive); in assay [7], 0.543 (inactive). Moreover, the z-score in [8] was 0.519 (inactive); in [9] it was 0.035. Moreover, the composite z-score is -2.05 (inactive) in [4] and -0.192 in [10].
As for `N#Cc1ccc(NN2C(C(O)CCc3ccccc3)C=CC3C(=O)N(c4ccccc4)C(=O)C32)cc1` (stereo not given), the z-score in assay [1] is -0.618; in assay [2], -0.333 (inactive); in assay [3] it was -0.611 (inactive); in [5], 1.01 (inactive); in [6], -1.97 (inactive); in [7] it was 0.143 (inactive). Moreover, the z-score in assay [8] is 0.7 (inactive); in assay [9], -0.152. In addition, the composite z-score in assay [4] is -2.09 (inactive); in assay [10], -0.127.
In the case of `C#CCCCON=C1C[C@@H](O)[C@@H](O)[C@@H]2[C@@H]3C(=O)N(Cc4ccc5c(c4)OCO5)C(=O)[C@@H]3CC[C@H]12`, the z-score was 0.168 in assay [1]; 0.0943 (inactive) in assay [2]; -0.255 (inactive) in assay [3]; -0.708 (inactive) in assay [5]; 0.162 (inactive) in assay [6]; 0.483 (inactive) in [7]. For the same compound, the z-score was 0.961 (inactive) in assay [8] and 0.126 in assay [9]. For the same compound, the composite z-score in assay [4] was -0.338 (inactive); in [10], -0.127.
With `[N-]=[N+]=NCc1ccccc1[C@H]1OC(c2ccc(OCCCO)cc2)=N[C@@]1(Cc1ccccc1N=[N+]=[N-])C(=O)NCc1ccccc1`, the z-score was -0.494 in assay [1]; 0.745 (inactive) in assay [2]; -2.31 (inactive) in assay [3]; 2.26 (inactive) in assay [5]; 1.95 (inactive) in assay [6]; 0.134 (inactive) in assay [7]. Besides, the z-score in assay [8] was -0.321 (inactive); in [9], -1.52. Besides, the figures for the composite z-score in assay [4] and in [10] were 0.545 (inactive) and -0.117, respectively.
Regarding `O=C1c2ccccc2[C@@]2(Cc3ccccc3N(CC(F)(F)F)C2=O)[C@H](c2ccc(CO)cc2)N1C1CCCCC1`, the z-score in [1] is -0.0665; in [2] it was 0.713 (inactive); in [3] it was 1.07 (inactive); in assay [5], 0.379 (inactive); in [6], -0.572 (inactive); in assay [7] it was 0.172 (inactive). Moreover, the z-score is -0.411 (inactive) in [8] and 0.748 in assay [9]. Also, the composite z-score is -24.3 (active) in assay [4] and -0.2 in assay [10].
With `COc1ccc([Si](C)(C)[C@@H]2[C@@H](CC(=O)N(CCO)Cc3ccccc3)O[C@]3(C(=O)N(Cc4cccc(N5CCC5=O)c4)c4ccccc43)[C@H]2C)cc1`, the z-score was -1.51 in assay [1]; 0.328 (inactive) in assay [2]; -2.9 (inactive) in assay [3]; 0.708 (inactive) in [5]; 1.32 (inactive) in assay [6]; 0.882 (inactive) in assay [7]. Also, the z-score in assay [8] is -0.0661 (inactive); in assay [9], -2.08. Moreover, the composite z-score is -0.645 (inactive) in [4] and 0.154 in assay [10].
`COC(=O)C1=CC(c2ccc(CO)cc2)=CC(c2cccs2)N(Cc2cccc(OC(F)(F)F)c2)C=C1C(=O)OC` (stereo not given): the z-score in [1] is -0.55; in assay [2], -0.871 (inactive); in assay [3], -1.67 (inactive); in assay [5] it was 0.683 (inactive); in assay [6] it was 1.62 (inactive); in assay [7], 0.0045 (inactive). Also, the z-score is -0.964 (inactive) in assay [8] and -0.701 in [9]. Further, the composite z-score is -5.67 (inactive) in [4] and 0.109 in assay [10].
In the case of `O=C1NC(=O)C2C1C=CC(C(O)C=Cc1ccc([N+](=O)[O-])cc1)N2Nc1ccccn1` (stereo not given), the z-score in assay [1] was -0.629; in assay [2], -0.203 (inactive); in assay [3], -0.373 (inactive); in [5], 1.23 (inactive); in assay [6] it was 0.086 (inactive); in assay [7], 0.195 (inactive). The z-score in assay [8] is -0.466 (inactive); in assay [9] it was -0.742. For the same compound, the composite z-score in assay [4] is 0.643 (inactive); in assay [10], 0.289.
For `CCOC(=O)C[C@H]1[C@H](OC(=O)c2ccccc2-c2ccccc2)[C@@H](NC(=O)c2ccc(-c3ccccc3)cc2)c2cc(OCCCO)ccc2N1C(=O)Cc1ccc(OC)cc1`, the z-score is -0.235 in assay [1]; -0.034 (inactive) in assay [2]; -0.0275 (inactive) in assay [3]; 0.2 (inactive) in [5]; -0.28 (inactive) in assay [6]; -0.489 (inactive) in [7]. Moreover, the values for the z-score in assay [8] and in assay [9] were -0.628 (inactive) and 0.364, respectively. Also, the composite z-score was -1.29 (inactive) in assay [4] and -0.16 in assay [10].
Turning to `CCCC=C(CCC)[C@@H](NC(=O)c1ccccc1)c1ccccc1`, the z-score is -0.232 in [1]; 0.752 (inactive) in [2]; -1.01 (inactive) in [3]; 1.27 (inactive) in [5]; 0.0321 (inactive) in assay [6]; 0.164 (inactive) in assay [7]. Besides, the z-score was 0.475 (inactive) in assay [8] and 0.0944 in assay [9]. Further, the composite z-score in [4] was -0.421 (inactive); in [10] it was 0.086.
Consider `C=C(C(=O)CC[C@H](OC(=O)c1ccccc1-c1ccccc1C(=O)O)c1ccc(CO)o1)C(C)C`, for which the z-score in assay [1] is -0.256; in [2], 0.656 (inactive); in assay [3], 0.192 (inactive); in assay [5], 0.98 (inactive); in assay [6], 1.73 (inactive); in assay [7], 0.101 (inactive). Further, the z-score in assay [8] is 0.0357 (inactive); in [9], 0.951. Moreover, the composite z-score was -0.976 (inactive) in assay [4] and -0.153 in assay [10].
In the case of `C=C(COC)C(=O)CC[C@H](OC(=O)c1ccccc1-c1ccccc1C(=O)O)c1cccc(OCCO)c1`, the z-score was -1.06 in assay [1]; -17.1 (active) in [2]; -0.805 (inactive) in assay [3]; 1.99 (inactive) in assay [5]; -5.09 (inactive) in assay [6]; -1.27 (inactive) in assay [7]. Further, the figures for the z-score in [8] and in [9] were -1.04 (inactive) and -0.858, respectively. Further, the composite z-score in assay [4] is -6.66 (inactive); in assay [10], 0.511.

For the origin of these results see PubChem BioAssay.
